# High-throughput results deposited in PubChem BioAssay by National Center for Advancing Translational Sciences (NCATS).
# In the library only some 19% were active in any assay of this set; here they are far more common.
# HT1080-NT tox: qHTS for induction of synthetic lethality in tumor cells producing 2HG: qHTS for the HT-1080-NT fibrosarcoma cell line | HT-1080-NT fibrosarcoma viability, CellTiter-Glo ATP luminescence, 48 h | Potency, µM (titrated, usually from 46.1 µM), for inactives: top-dose activity, negative = less viability, hits mostly cytotoxic | 360,000 compounds, 1.6% hits;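 note: NT is the 2HG producing partner of a matched IDH1 knockdown line; 0% = DMSO-treated cells and -100% = media-only wells without cells; nearly all actives have a fitted effect of over 55% in size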
#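 Viability by CellTiter-Glo luminescence after 48 h compound exposure at 37C of HT-1080-NT cells (750/well, RPMI, 5% FBS). % activity scaled between DMSO wells and medium-only wells, then curve-fitted and categorized by curve class.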
# HT1080 IDH1KD tx: qHTS for induction of synthetic lethality in tumor cells producing 2HG: qHTS for the HT-1080-IDH1KD cell line | HT-1080 IDH1 knockdown viability, ATP luminescence, 48 h | Potency, µM (top dose mostly 46.1 µM), for inactives: top-dose activity, negative = toxicity, most hits filed as cytotoxic | 360,000 compounds, 2% hits | AID 686971, 2013;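 note: 0% = DMSO wells and -100% = cell-free medium wells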
#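 Knockdown cells (IDH1KD HT-1080) received compounds 2 h after plating at 750 cells/well and were kept 48 h at 37 °C in 5% FBS RPMI. A CellTiter-Glo luminescence read gave % activity for curve fitting.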
# TDP1 cell noCPT: qHTS for Inhibitors of human tyrosyl-DNA phosphodiesterase 1 (TDP1): qHTS in cells in absence of CPT | DT40 Tdp1-/- hTDP1 cells, no CPT, ATP luminescence, 48 h | Potency, µM (highest dose often 46.2 µM), without a hit: at the top dose activity change, negative = growth inhibition, most hits filed as inhibitors | 420,000 compounds, 15% hits | AID 686978, 2013; note: nearly all actives have a fitted effect of over 55% in size
#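 Luminescent ATP content (CellTiter-Glo) served as the growth readout. Knockout chicken DT40 cells expressing human TDP1 were exposed to compounds without camptothecin for a minimum 48 hr at 37 °C.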
# DT40 TDP1 CPT: qHTS for Inhibitors of human tyrosyl-DNA phosphodiesterase 1 (TDP1): qHTS in cells in presence of CPT; chicken DT40 Tdp1-/-;hTDP1 cells + 20 nM CPT, ATP luminescence, 48 h; Potency, µM (doses to about 46.2 µM), for inactives: at the top dose activity change, negative = growth inhibition, usual class: inhibitors; 420,000 compounds, 12% hits; AID 686979, 2013; note: nearly all actives have a fitted effect of over 55% in size
#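 Cell growth measured by CellTiter-Glo luminescence after a minimum 48 h, 37 C compound exposure with 20 nM CPT in Tdp1-knockout DT40 cells stably expressing hTDP1, seeded 400/well; qHTS titration format.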
# KB-3-1 cytotox: qHTS assay for MDR1-selective chemotherapeutics: Primary screen using the parental adenocarcinoma cell KB-3-1 | KB-3-1 viability, CellTiter-Glo ATP luminescence, 72 h | Potency, µM (doses to about 46.1 µM), most hits filed as cytotoxic | 400,000 compounds, 1.4% hits | AID 1347075, 2019; note: nearly all actives have a fitted effect of over 60% in size
#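 Screening of KB-3-1 cells (DMEM, 10% FBS, phenol-red free) ran from lowest to highest compound concentration; after 72 h at 37 °C viability was read luminescently and curves fitted.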
# KB-V1 MDR tox: qHTS assay for MDR1-selective chemotherapeutics: Primary screen using the drug-selected MDR subline cells KB-V1; KB-V1 MDR cells viability, CellTiter-Glo, 72 h; Potency, µM (doses to about 46.1 µM), hits mostly cytotoxic; 400,000 compounds, 3.4% hits; note: nearly all actives have a fitted effect of over 60% in size
#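 Readout: CellTiter-Glo luminescence, 10 min after addition. Cells: KB-V1 MDR subline, 72 h at 37 degrees C with compound. Analysis: corrected, normalized data fitted to concentration-effect curves.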
# The depositor's hits bear a star; i = inactive; u = inconclusive; x = not tested or not shown; ! = not active in a repeat; [ ] = dose if it differs, or a comment. Calls come from the whole dose curve; as a rule, active = well fitted curve in the direction sought with a large enough effect; inconclusive = small, poorly fitted or top-dose-only effect, or another doubt; inactive = no such curve, though single readings can be large; an effect the other way counts as inactive or inconclusive. Unless noted, % is set by controls: 0 for no effect and ±100 for the full control effect; potency is the fitted concentration of half-maximal effect.
SMILES,HT1080-NT tox,HT1080 IDH1KD tx,TDP1 cell noCPT,DT40 TDP1 CPT,KB-3-1 cytotox,KB-V1 MDR tox
Nc1nc(N)c2cnnn2n1,4%,12%,-1%,8%,i,i
CCN1C[C@]2(CO)CC[C@H](OC)[C@@]34C5C[C@H]6[C@H](OC)C5[C@](O)(C[C@H]6OC)[C@@](O)(C(OC)C23)[C@@H]14 (stereo not given in full),7%,2%,4%,16%,i,i
CCCC1(CCC)C(=O)NC(=Nc2ccccc2)NC1=O,8%,8%,-12%,-14%,i,i
CCc1ccc2c(c1)Sc1ccccc1CC2N1CCN(C)CC1 (stereo not given),-19%,-27%,18µM*,u,i,i
CN[C@@H]1C[C@@H](c2ccc(Cl)c(Cl)c2)c2ccccc21,x,x,12µM*,24µM*,x,x
Cc1ccccc1C(=O)Nc1sc2c(c1C(=O)O)CCC(C(C)(C)C)C2 (stereo not given),x,x,4.6µM*,10µM*,x,x
Cc1nc2ccc(Cl)cn2c1P(=S)(N1CCOCC1)N1CCOCC1,0%,4%,u,15µM*,i,i
CC1N(C)c2cc(NC(=O)c3ccco3)c(P(=O)(Nc3ccc([N+](=O)[O-])cc3)N3CCOCC3)cc2C1(C)C (stereo not given),u,10µM*,5.2µM*,4.6µM*,u,i
CC(C)CCn1c(=O)c(C(=O)Nc2ccccc2S(N)(=O)=O)c(O)c2ccccc21,-22%,u,5.2µM*,4.6µM*,3.7µM*,2.9µM*
CC(=O)OC1C(O)C(C)OC(OC2C(OC(=O)C3CCC4C(C3)OC3(CC(OC(=O)/C=C/c5ccccc5)C(C)CO3)C43CO3)OC(C)C(O)C2OC(C)=O)C1O (stereo not given),0.13µM*,0.065µM*,0.073µM*,0.15µM*,0.18µM*,u
Cc1ccc(O)c([C@H](CCN(C(C)C)C(C)C)c2ccccc2)c1,u,u,u,21µM*!,i,u
CCN1C[C@]2(C)CC[C@H](OC)[C@]34C5C[C@@H]6CC[C@@](O)(C5C(=O)O6)C(C13)[C@@H](OC(=O)c1ccccc1)C24,x,x,-14%[9.04 µM],3%[9.04 µM],x,x
Cc1cc(=O)oc2cc3c(cc12)CCCN3,7%,0%,-17%,2%,i,i
Cc1ccc(-c2nc(S(=O)(=O)c3ccccc3)c(SCC(=O)NC3CCCCC3)o2)cc1,x,x,u,13µM*,i,i
Cc1cccc(N2CCC3(CC2)C(=O)NC(=O)NC3=O)c1,9%,8%,0%,4%,i,i
COc1cc2c(cc1O)C[C@H]1NCCc3cc4c(c-2c31)OCO4,u,u,23µM*,18µM*,u,i
CCC(=NCCCn1ccnc1)c1c(O)n(-c2ccccc2)c(=O)[nH]c1=O,9%,10%,-1%,8%,i,u
COc1ccccc1-n1c(-c2ccccc2Cl)nc2ccccc2c1=O,1%,0%,15µM*,u,i,i
Cc1cccc(C)c1-n1nnnc1C(c1cccs1)N1CCC2(CC1)C(=O)NCN2c1ccccc1 (stereo not given),u,u,15µM*,15µM*,i,u
CCN(CC)C(=O)c1ccc(NC(=O)c2cn(-c3ccccc3)nc2-c2ccc(OC)cc2)cc1,-3%,-23%,u,u,i,i
CCC(=NCCc1c[nH]c2ccccc12)c1c(O)n(C)c(=O)n(C)c1=O,u,u,6.3µM*,4µM*,u,u
O=C(c1ccccc1)N1CCN(c2ccccc2)CC1,-5%,0%,23µM*,-24%,i,i
N[C@@H](CCCCP(=O)(O)O)C(=O)O,x,x,-8%,14%,x,x
OC(COCc1ccc(Cl)cc1)CN1CC=C(c2ccccc2)CC1 (stereo not given),-4%,u,10µM*,16µM*,u,u
Cc1ccc(-c2noc(=O)n2CC(=O)Nc2ccc(S(=O)(=O)NC3CC3)cc2)cc1,u,u,u,u,i,i
SMILES,HT1080-NT tox,HT1080 IDH1KD tx,TDP1 cell noCPT,DT40 TDP1 CPT,KB-3-1 cytotox,KB-V1 MDR tox
CCCCCn1c(=O)c(C(=O)NCCc2ccccc2)c(O)c2ccccc21,5%,3%,u,u,u,u
Cc1[nH]c2ccc(OC(F)(F)F)cc2c1CCNCc1cccc([N+](=O)[O-])c1,15µM*,13µM*,13µM*,u,u,u
CN(CCCC(=O)c1cccnc1)N=O,x,x,4%,0%,x,x
O=c1[nH]c(=O)n(Cc2ccccc2)c(O)c1C=NCCCO,6%,-1%,0%,-7%,i,i
CCC1([N+](=O)[O-])COP(=O)(NCc2cccnc2)OC1 (stereo not given),8%,20%,9%,1%,i,i
CN1OC[C@@H]2CN[C@H](c3ccccc3Br)C[C@@H]21,20%,9%,-2%,-13%,i,i
O=C1NCCOC(=O)[C@@H](Cc2ccc(F)cc2)CC/C=C/C[C@H]1CC(=O)N(CCO)Cc1ccccc1,4%,4%,u,21µM*,i,i
O=[N+]([O-])c1ccc(NC2CCCC2)c2ccncc12,-16%,-1%,u,u,i,i
Oc1ccc(C2=CCNCC2)cc1O,x,x,x,x,i,i
COC(=O)Cn1cc(C(=O)c2ccccc2F)c2ccccc21,3%,18%,-13%,-3%,i,i
COCCCNC(=S)NCCCNc1nc2cc(C)cc(C)c2cc1C#N,-25%,-16%,u,u,i,i
Cc1ccc(-c2csc3ncnc(OCC(=O)NC(=O)NCc4ccco4)c23)cc1,u,u,u,u,i,i
